Data on 4 molecules can be found in PubChem BioAssay (EPA / NIEHS).

A short description of experiment [1]: ATG_M_32_CIS: Attagene CIS-FACTORIAL HepG2 Assay for M32 Transcription Factor (Internal Marker) (AID 2282949).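 Also: background control marker of the multiplexed CIS panel rather than a real target.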 The note with it: HepG2 Attagene cis-factorial M32 reporter, mRNA; actives raise or lower the signal. The method in brief:
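HepG2 cells transiently transfected with multiplexed cis-regulated reporter units, dosed 24 h. Reporter mRNA quantified by RT-PCR, 6-FAM labelling, HpaI digestion and capillary electrophoresis; bidirectional fit vs DMSO.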

Experiment [2] can be described thus: ATG_M_06_CIS: Attagene CIS-FACTORIAL HepG2 Assay for M06 Transcription Factor (Internal Marker) (AID 2282950). The settings on record: HepG2 Attagene CIS-FACTORIAL M06 internal marker reporter; actives raise or lower the signal. The method in brief: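 HepG2 cells transiently transfected with cis-regulated multiple reporter transcription units were exposed to chemical for 24 h; reporter mRNA was quantified by RT-PCR, 6-FAM primer labelling, HpaI digestion and capillary electrophoresis, fitted bidirectionally against DMSO.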

Experiment [3] addresses Hypoxia-inducible factor 1-alpha (Homo sapiens) (UniProt Q16665). Description: ATG_HIF1a_CIS: Attagene CIS-FACTORIAL HepG2 Assay for human Hypoxia Inducible Factor 1 (HIF1A) (AID 2282951). The note with it: HepG2 Attagene cis-factorial HIF1a reporter transcription; actives raise or lower the signal. The method in brief: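 In this multiplexed cell assay, HepG2 cells bearing transfected cis reporters are dosed for 24 h and reporter mRNA is read by RT-PCR plus capillary electrophoresis; signal increases and decreases are both scored against DMSO.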

Experiment [4] has as its target Hepatocyte nuclear factor 6 (Homo sapiens) (UniProt Q9UBC0). As to the kind of experiment: ATG_HNF6_CIS: Attagene CIS-FACTORIAL HepG2 Assay for human Hepatocyte Nuclear Factor 6 (HNF6) (AID 2282952). The note with it: HepG2 Attagene cis-factorial HNF6 reporter transcription; actives raise or lower the signal. The method in brief: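 HepG2 cells transiently transfected with cis-element-driven multiplexed reporter units measuring endogenous transcription factor activity. After 24 h exposure, reporter mRNA quantified by RT-PCR, FAM-labelled fragments and capillary electrophoresis; bidirectional fitting versus DMSO.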

The target of experiment [5] is Heat shock factor protein 1 (Homo sapiens) (UniProt Q00613). As to the kind of experiment: ATG_HSE_CIS: Attagene CIS-FACTORIAL HepG2 Assay for human Heat Shock Transcription Factor 1 (HSE) (AID 2282953). The settings on record: HepG2 HSE cis-reporter, Attagene RNA transcription; actives raise or lower the signal. The method in brief:
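HepG2 cells transiently transfected with multiple reporter transcription units under cis-regulatory promoter control, measuring endogenous transcription factor activity. After 24 h chemical exposure, reporter mRNA quantified by RT-PCR, fluorescent labelling, HpaI digestion and capillary electrophoresis; bidirectional fit versus DMSO.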

The nature of experiment [6]: ATG_MRE_CIS: Attagene CIS-FACTORIAL HepG2 Assay for human Metal Responsive Element (MRE) (AID 2282954). The note with it: HepG2 MRE cis-reporter transcription, Attagene multiplex; actives raise or lower the signal. The method in brief:
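Step one: transfect HepG2 with cis-regulated reporter units. Step two: dose 24 h. Step three: isolate RNA, RT-PCR, 6-FAM label, HpaI digest, capillary electrophoresis. Fit bidirectionally to DMSO.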

Experiment [7] deals with Paired box protein Pax-6 (Homo sapiens) (UniProt P26367). As to the kind of experiment: ATG_Pax6_CIS: Attagene CIS-FACTORIAL HepG2 Assay for human Paired Box 6 (PAX6) (AID 2282956). The settings on record: HepG2 CIS-FACTORIAL PAX6 reporter transcription, RNA readout; actives raise or lower the signal. The method in brief: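 HepG2 cells transiently transfected with multiplexed cis-promoter reporter units (endogenous TF activity) were dosed for 24 h. Reporter mRNA was quantified by RT-PCR, 6-FAM labeling, HpaI digestion and capillary electrophoresis; bidirectional fitting versus DMSO baseline.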

The nature of experiment [8]: ATG_PXRE_CIS: Attagene CIS-FACTORIAL HepG2 Assay for human Pregnane X Receptor Element (PXRE) (AID 2282957). The settings on record: HepG2 Attagene CIS-FACTORIAL PXRE reporter, mRNA; actives raise or lower the signal. The method in brief: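 HepG2 cells transiently transfected with cis-element-driven multiplexed reporter units; after 24 h chemical exposure, reporter mRNA measured by RT-PCR, 6-FAM labelling, HpaI digestion and capillary electrophoresis. Bidirectional fitting relative to DMSO.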

Experiment [9] can be described thus: ATG_RORE_CIS: Attagene CIS-FACTORIAL HepG2 Assay for human RAR-related Orphan Receptor Element (RORE) (AID 2282959). The note with it: HepG2 Attagene cis-factorial RORE reporter, mRNA; actives raise or lower the signal. The method in brief: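 Fluorescence intensity of reporter-specific cDNA fragments, separated by capillary electrophoresis, gives the signal. Source: HepG2 liver cells transiently transfected with cis-element reporters and exposed 24 h; DMSO-normalized bidirectional fit.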

Experiment [10] is described as follows: ATG_Sox_CIS: Attagene CIS-FACTORIAL HepG2 Assay for human SRY-box transcription factor (SOX) (AID 2282960). The settings on record: HepG2 Attagene cis-factorial SOX reporter, mRNA; actives raise or lower the signal. The method in brief:
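After 24 h of chemical treatment, transfected HepG2 reporter cells are lysed for total RNA. Transcript levels come from RT-PCR with labelled primer extension and capillary electrophoresis, analysed bidirectionally versus DMSO.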

Experiment [11] concerns the target Transcription factor Sp1 (Homo sapiens) (UniProt P08047). Description: ATG_Sp1_CIS: Attagene CIS-FACTORIAL HepG2 Assay for human Specificity Protein 1 (Sp1) (AID 2282961). The note with it: HepG2 Sp1 cis-reporter transcription, actives raise or lower the signal. The method in brief:
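Sp1-driven reporter mRNA, read as capillary electrophoresis fluorescence after RT-PCR, in transiently transfected HepG2 cells dosed for 24 h; signal change in either direction relative to DMSO.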

Experiment [12] in a line: ATG_SREBP_CIS: Attagene CIS-FACTORIAL HepG2 Assay for human Sterol Regulatory Element Binding (SREBP) (AID 2282962). The note with it: HepG2 Attagene cis-factorial SREBP reporter, mRNA; actives raise or lower the signal. The method in brief:
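HepG2 cells transiently transfected with multiplexed cis-element reporter units report endogenous transcription factor activity. After 24 h of chemical exposure, reporter mRNA was quantified by RT-PCR, 6-FAM labelling, HpaI digestion and capillary electrophoresis; bidirectional fits used DMSO as baseline.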

Experiment [13] concerns the target Signal transducer and activator of transcription 3 (Homo sapiens) (UniProt P40763). Description: ATG_STAT3_CIS: Attagene CIS-FACTORIAL HepG2 Assay for human Signal Transducer and Activator of Transcription 3 (STAT3) (AID 2282963). The settings on record: HepG2, Attagene cis-factorial STAT3 reporter transcription; actives raise or lower the signal. The method in brief:
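Transcript-level reporter assay. HepG2 transient MRTU transfection, 24 h exposure, fluorescence detection after RT-PCR and CE; DMSO baseline.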

Experiment [14] is described as follows: ATG_TA_CIS: Attagene CIS-FACTORIAL HepG2 Assay for human TA Basal Promoter (AID 2282964). The note with it: HepG2 Attagene CIS-factorial TA basal promoter reporter; actives raise or lower the signal. The method in brief: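 HepG2 cells transiently transfected with multiplexed cis-promoter reporter units, dosed 24 h. Reporter mRNA measured by RT-PCR, 6-FAM labelling, HpaI digestion and capillary electrophoresis; bidirectional fit versus DMSO baseline, serving as background control.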

Experiment [15] can be described thus: ATG_TCF_b_cat_CIS: Attagene CIS-FACTORIAL HepG2 Assay for human T-Cell-Factor with beta-catenin (TCF/b-cat) (AID 2282965). The note with it: HepG2 TCF/beta-catenin cis-reporter transcription, actives raise or lower the signal. The method in brief:
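Using capillary electrophoresis as the read-out, labelled reporter cDNA fragments from transiently transfected HepG2 were sized and quantified. Exposure lasted 24 hours; activity in either direction was referenced to DMSO.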

Experiment [16] can be described thus: ATG_TAL_CIS: Attagene CIS-FACTORIAL HepG2 Assay for human TAL Basal Promoter (AID 2282966).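 Also: background control endpoint measuring basal TAL promoter reporter mRNA not a specific factor.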 The settings on record: HepG2 Attagene cis-factorial TAL promoter reporter; actives raise or lower the signal. The method in brief:
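HepG2 cells transiently transfected with multiplexed cis-promoter reporter units, dosed 24 h. Reporter mRNA quantified by RT-PCR, 6-FAM labelling, HpaI digestion and capillary electrophoresis; TAL basal promoter serves as background control, fitted bidirectionally versus DMSO.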

Experiment [17] in a line: ATG_TGFb_CIS: Attagene CIS-FACTORIAL HepG2 Assay for human Transforming Growth Factor (TGF) (AID 2282967). The note with it: HepG2 Attagene CIS TGFb reporter, mRNA transcription; actives raise or lower the signal. The method in brief:
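HepG2 cells transiently transfected with cis-promoter-driven multiplexed reporter units; 24 h compound exposure. Reporter mRNA measured by RT-PCR, 6-FAM labeling, HpaI digestion and capillary electrophoresis; bidirectional fit versus DMSO baseline.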

A short description of experiment [18]: ATG_PPRE_CIS: Attagene CIS-FACTORIAL HepG2 Assay for human Peroxisome Proliferator-activated Response Element (PPRE) (AID 2282958). The settings on record: HepG2 PPRE cis-element reporter, Attagene transcription factor profiling; actives raise or lower the signal. The method in brief:
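Multiplexed reporter transcription units under cis-regulatory promoters were transfected into HepG2 cells to capture endogenous factor activity. A 24 h incubation preceded RNA isolation and fluorescent RT-PCR fragment analysis.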

Experiment [19] is described as follows: ATG_VDRE_CIS: Attagene CIS-FACTORIAL HepG2 Assay for human Vitamin D Receptor Element (VDRE) (AID 2282968). The settings on record: HepG2 VDRE cis-reporter transcription, actives raise or lower the signal. The method in brief:
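RT-PCR/CE readout of reporter mRNA; HepG2, transient transfection, 24 h dosing; DMSO baseline; bidirectional analysis.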

A short description of experiment [20]: ATG_PBREM_CIS: Attagene CIS-FACTORIAL HepG2 Assay for human Phenobarbital-responsive Enhancer Module (PBREM) (AID 2282955). The settings on record: HepG2 PBREM cis-reporter, Attagene multiplexed transcription; actives raise or lower the signal. The method in brief: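 After a 24 h incubation with test chemical, transfected HepG2 cells yield total RNA; reporter-specific RT-PCR products are fluorescently labelled, HpaI-digested and resolved by capillary electrophoresis against ROX size standards.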

Structures are written as SMILES. The source made the active and inactive calls. The calls were made as follows: active = hit-call score of the fitted dose curve at least 0.9, where 1 is the maximum; inactive = score below 0.9.

Sequence of Transcription factor Sp1 (Homo sapiens) (P08047 whole entry, looked up): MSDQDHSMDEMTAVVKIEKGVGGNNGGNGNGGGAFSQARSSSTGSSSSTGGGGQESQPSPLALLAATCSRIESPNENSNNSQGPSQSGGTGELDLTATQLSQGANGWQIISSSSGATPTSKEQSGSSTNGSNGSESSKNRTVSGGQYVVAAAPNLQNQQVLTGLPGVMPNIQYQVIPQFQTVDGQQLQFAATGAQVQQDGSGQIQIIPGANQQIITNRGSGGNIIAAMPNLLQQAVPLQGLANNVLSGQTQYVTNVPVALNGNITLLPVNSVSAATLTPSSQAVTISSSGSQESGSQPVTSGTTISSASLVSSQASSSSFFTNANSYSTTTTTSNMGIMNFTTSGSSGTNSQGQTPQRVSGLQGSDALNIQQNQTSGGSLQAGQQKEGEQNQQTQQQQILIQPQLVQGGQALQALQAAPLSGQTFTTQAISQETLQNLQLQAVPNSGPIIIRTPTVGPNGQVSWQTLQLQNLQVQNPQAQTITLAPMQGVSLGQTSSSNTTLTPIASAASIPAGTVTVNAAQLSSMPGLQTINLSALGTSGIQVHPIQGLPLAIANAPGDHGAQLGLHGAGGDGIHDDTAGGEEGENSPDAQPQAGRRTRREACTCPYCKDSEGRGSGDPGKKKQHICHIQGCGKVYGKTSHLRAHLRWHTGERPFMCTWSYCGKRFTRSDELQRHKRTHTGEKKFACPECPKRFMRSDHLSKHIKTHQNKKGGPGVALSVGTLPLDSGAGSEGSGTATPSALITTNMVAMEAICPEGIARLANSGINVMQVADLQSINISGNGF
Sequence of Paired box protein Pax-6 (Homo sapiens) (P26367 whole entry, looked up): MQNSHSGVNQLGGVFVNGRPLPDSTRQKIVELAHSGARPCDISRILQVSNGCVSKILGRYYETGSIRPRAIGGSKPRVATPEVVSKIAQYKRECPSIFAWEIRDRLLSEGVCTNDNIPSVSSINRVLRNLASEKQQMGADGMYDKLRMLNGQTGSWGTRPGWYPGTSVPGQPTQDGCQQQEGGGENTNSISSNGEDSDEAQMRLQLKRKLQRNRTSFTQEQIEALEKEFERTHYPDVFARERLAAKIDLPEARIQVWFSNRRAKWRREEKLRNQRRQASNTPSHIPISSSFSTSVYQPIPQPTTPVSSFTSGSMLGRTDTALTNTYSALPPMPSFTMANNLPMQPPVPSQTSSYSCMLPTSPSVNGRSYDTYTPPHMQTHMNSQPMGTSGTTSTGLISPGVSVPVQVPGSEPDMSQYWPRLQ
Sequence of Hypoxia-inducible factor 1-alpha (Homo sapiens) (Q16665 whole entry, looked up): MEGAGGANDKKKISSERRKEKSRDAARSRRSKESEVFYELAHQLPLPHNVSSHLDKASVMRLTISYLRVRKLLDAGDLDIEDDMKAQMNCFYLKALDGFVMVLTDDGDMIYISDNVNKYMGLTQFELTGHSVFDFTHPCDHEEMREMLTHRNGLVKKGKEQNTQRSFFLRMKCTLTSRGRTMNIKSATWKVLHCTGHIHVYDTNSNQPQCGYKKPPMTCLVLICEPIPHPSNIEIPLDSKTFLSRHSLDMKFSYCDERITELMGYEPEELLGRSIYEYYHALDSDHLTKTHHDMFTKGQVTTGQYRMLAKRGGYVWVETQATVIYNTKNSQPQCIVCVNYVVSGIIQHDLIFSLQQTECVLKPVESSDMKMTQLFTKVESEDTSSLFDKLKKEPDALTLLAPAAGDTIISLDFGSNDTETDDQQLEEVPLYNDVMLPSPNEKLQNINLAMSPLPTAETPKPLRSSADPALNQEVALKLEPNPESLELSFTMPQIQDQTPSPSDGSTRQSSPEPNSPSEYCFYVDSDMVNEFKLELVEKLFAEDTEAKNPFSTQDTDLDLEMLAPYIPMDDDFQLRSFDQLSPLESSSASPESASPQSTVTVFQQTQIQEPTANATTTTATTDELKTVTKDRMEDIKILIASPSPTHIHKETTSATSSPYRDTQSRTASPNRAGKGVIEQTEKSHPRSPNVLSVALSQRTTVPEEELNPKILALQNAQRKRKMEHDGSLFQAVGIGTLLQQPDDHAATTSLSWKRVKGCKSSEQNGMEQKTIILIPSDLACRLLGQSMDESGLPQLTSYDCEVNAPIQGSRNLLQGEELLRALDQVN
Sequence of Signal transducer and activator of transcription 3 (Homo sapiens) (P40763 whole entry, looked up): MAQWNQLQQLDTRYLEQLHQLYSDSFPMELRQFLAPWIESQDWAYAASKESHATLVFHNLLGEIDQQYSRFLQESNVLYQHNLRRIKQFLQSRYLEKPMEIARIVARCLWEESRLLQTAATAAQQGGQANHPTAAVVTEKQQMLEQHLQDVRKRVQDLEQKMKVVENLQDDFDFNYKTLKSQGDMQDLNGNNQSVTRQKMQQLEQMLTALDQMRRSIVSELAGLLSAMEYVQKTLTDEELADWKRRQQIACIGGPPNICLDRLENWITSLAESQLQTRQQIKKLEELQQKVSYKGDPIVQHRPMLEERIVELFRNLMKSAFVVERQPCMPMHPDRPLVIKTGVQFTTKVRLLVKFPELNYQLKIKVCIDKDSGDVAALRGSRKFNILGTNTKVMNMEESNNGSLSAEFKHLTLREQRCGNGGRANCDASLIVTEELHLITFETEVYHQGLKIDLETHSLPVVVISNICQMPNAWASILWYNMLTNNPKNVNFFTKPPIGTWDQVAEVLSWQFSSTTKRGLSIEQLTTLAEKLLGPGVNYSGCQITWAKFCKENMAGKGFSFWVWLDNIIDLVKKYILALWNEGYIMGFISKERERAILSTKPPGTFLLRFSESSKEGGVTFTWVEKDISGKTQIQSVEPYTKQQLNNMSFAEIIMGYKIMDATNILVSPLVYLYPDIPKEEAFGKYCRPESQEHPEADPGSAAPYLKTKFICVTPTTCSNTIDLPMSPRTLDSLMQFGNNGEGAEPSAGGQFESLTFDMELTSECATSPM
Sequence of Hepatocyte nuclear factor 6 (Homo sapiens) (Q9UBC0 whole entry, looked up, the tested form may be a part): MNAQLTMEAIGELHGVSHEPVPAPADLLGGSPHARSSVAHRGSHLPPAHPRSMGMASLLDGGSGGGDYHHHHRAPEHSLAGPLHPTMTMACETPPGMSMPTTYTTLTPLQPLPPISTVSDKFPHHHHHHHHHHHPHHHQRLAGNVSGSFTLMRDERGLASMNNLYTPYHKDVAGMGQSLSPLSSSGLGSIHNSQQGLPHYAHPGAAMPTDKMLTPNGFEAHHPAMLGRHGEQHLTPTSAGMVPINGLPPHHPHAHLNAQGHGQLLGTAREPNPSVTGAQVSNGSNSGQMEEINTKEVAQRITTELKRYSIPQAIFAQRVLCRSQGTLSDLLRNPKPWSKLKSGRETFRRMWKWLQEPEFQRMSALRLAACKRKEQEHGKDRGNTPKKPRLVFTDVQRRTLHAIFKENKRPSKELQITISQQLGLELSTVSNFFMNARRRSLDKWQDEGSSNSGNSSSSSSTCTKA
Sequence of Heat shock factor protein 1 (Homo sapiens) (Q00613 whole entry, looked up): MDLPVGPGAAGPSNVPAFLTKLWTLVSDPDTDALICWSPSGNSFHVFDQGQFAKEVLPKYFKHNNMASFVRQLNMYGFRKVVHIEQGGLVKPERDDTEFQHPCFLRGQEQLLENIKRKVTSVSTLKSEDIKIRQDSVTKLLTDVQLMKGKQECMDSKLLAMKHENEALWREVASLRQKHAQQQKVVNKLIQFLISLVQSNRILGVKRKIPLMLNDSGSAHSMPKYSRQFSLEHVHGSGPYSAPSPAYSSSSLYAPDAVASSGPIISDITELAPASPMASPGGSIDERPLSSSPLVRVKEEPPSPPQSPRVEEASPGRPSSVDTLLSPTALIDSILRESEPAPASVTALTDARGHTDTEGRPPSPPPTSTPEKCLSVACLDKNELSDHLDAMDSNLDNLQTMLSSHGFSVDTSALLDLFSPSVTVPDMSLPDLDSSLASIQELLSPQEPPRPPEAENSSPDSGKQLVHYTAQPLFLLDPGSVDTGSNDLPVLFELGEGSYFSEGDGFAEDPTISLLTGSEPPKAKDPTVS

Turning to `Oc1cc(Cl)c(Cl)cc1Cl`, the outcome in [1], in experiment [2], in experiment [3], in experiment [4], in experiment [5] and in experiment [10] was inactive. Further, the molecule was classed as inactive in [13], in [14], in experiment [15], in [16] and in [17]. Besides, the AC50 (usually the midpoint of the concentration-response curve, whichever way the signal moves) in [6] is 63 µM (active); in experiment [7], 54 µM (active); in experiment [8], 25.8 µM (active); in experiment [9] it was 46.2 µM (active); in experiment [11] it was 58.2 µM (active); in experiment [12], 136 µM (active).
On to `CC(c1ccccc1)(c1ccc(O)cc1)c1ccc(O)cc1`, for which the call in [1], in [2], in experiment [3], in [4], in experiment [18] and in [9] was inactive. Also, the molecule was called inactive in [10], in experiment [11], in experiment [13], in experiment [14], in experiment [16] and in experiment [17]. For the same molecule, the AC50 in [5] is 17.7 µM (active); in experiment [6] it was 16.3 µM (active); in [7], 17.8 µM (active); in experiment [8], 2.92 µM (active); in [19], 1.8 µM (active).
Consider `Clc1cc(C(Cl)(Cl)Cl)cnc1Cl`, for which the result in experiment [1], in experiment [2], in [4], in [5], in experiment [18] and in experiment [9] was inactive. Moreover, the result in [10], in [11], in [13], in experiment [14], in [16] and in [17] was inactive. Also, the outcome in [19] was inactive. Further, the AC50 in experiment [3] was 9 µM (active); in [6], 9.1 µM (active); in [7] it was 8.8 µM (active); in [8], 8.47 µM (active); in [12], 17.5 µM (active); in experiment [15], 8.55 µM (active).
Turning to `Oc1cccc(-c2ccccc2)c1`, the result in [1], in experiment [2], in experiment [3], in experiment [4], in [5] and in experiment [6] was inactive. Besides, the outcome in experiment [20], in [18], in experiment [9], in [10], in experiment [13] and in [14] was inactive. Besides, the molecule was called inactive in experiment [16] and in [17]. Besides, the AC50 in experiment [8] was 27.2 µM (active); in experiment [11], 168 µM (active); in experiment [12], 64.2 µM (active); in experiment [19], 66.3 µM (active).
